Inconclusive results are not listed. The source made the active and inactive calls. How the source made its calls, unless noted: active means hit-call score of the fitted dose curve at least 0.9, where 1 is the maximum; inactive means score below 0.9.

A short description of experiment [1]: BSK_BT_PBMCCytotoxicity: PBMC Cytotoxicity Assessment in the BioMAP Diversity Plus: BT Assay (AID 2284225).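 Further: PBMC viability measured by Alamar Blue dye reduction fluorescence.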 Conditions: primary human B cells with PBMC. The essentials: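 PBMC (75,000/well) pretreated with compound 1 h, then activated with SEB and TSST-1 (20 ng/mL each final), incubated 90 h; Alamar Blue added 6 h, fluorescence read at 546/580 nm. Fitted relative to DMSO.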

Read-out in experiment [2]: Secreted IgG (sIgG), gene 3500
The experiment is described as follows: BSK_BT_sIgG: BioMAP Diversity Plus: BT Assay for Secreted IgG (sIgG) Biomarker Activity (AID 2284226). Conditions: primary human B cells with PBMC. The method, boiled down:
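Human B cell plus PBMC co-culture; secreted IgG measured by ELISA 24 h after chemical dosing. Response fitted in positive direction relative to DMSO baseline.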

Experiment [3] can be described thus: BSK_BT_Bcell_Proliferation: Viability Assessment in the BioMAP Diversity Plus: BT Assay for B cell Proliferation (AID 2284227). Conditions: primary human B cells with PBMC. The method, boiled down: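 SRB-based protein staining (0.1% SRB after 10% TCA fixation, 560 nm) quantifies proliferation in human B cells co-cultured with PBMC, 72 h post-dosing, with signal gain scored relative to DMSO negative control.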

Read-out in experiment [4]: Interleukin 6 (IL6), IL6 (gene 3569)
The experiment is described as follows: BSK_BT_xIL6: BioMAP Diversity Plus: BT Assay for Interleukin 6 (IL6) Biomarker Activity (AID 2284228). Particulars: primary human B cells with PBMC. The essentials: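 Chemical added to human B cell/PBMC co-culture → 24 h → supernatant IL-6 by Luminex xMAP → fit vs DMSO baseline, upward direction.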

Read-out in experiment [5]: Tumor necrosis factor (Homo sapiens) (UniProt P01375)
Put plainly: BSK_BT_xTNFa: BioMAP Diversity Plus: BT Assay for Tumor necrosis factor alpha (TNF-alpha) Biomarker Activity (AID 2284230). Conditions: primary human B cells with PBMC. The method, boiled down:
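Compounds were added to a B cell plus PBMC co-culture, and after 24 h secreted TNF-alpha was quantified with Luminex xMAP technology, with responses fitted upward from the DMSO control.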

Read-out in experiment [6]: Vascular cell adhesion molecule 1 (VCAM1), VCAM1 (gene 7412)
The experiment is described as follows: BSK_MyoF_VCAM1: BioMAP Diversity Plus: MyoF Assay for Vascular cell adhesion molecule 1 (VCAM1) Biomarker Activity (AID 2284231). Particulars: primary human lung fibroblasts. The essentials: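 Steps: fibroblasts from human lung exposed to compound; biomarker quantified by ELISA at 24 h; values analysed for upward change over the DMSO baseline.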

Read-out in experiment [7]: Collagen I, COL1A1 (gene 1277)
Put plainly: BSK_MyoF_CollagenI: BioMAP Diversity Plus: MyoF Assay for Collagen I Biomarker Activity (AID 2284238). Particulars: primary human lung fibroblasts. The method, boiled down:
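Multiplexed primary human lung fibroblast system; Collagen I measured by ELISA at 24 h post-dose. Increases are referenced to DMSO.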

Experiment [8] is described as follows: CCTE_Mundy_HCI_Cortical_Synap_Neur_Matur_NeuriteSpotCountPerNeuriteLength: CCTE's Synaptogenesis and Neurite Maturation Assay in rat cortical cells for Neurite Spot Count per Neurite Length, Mundy Lab (AID 2284210). The essentials: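 Rat primary cortical cultures, AraC added at DIV 5 to suppress glia; chemical exposure from DIV 7 to DIV 12. Fixed cells stained for MAP2 and synaptophysin plus Hoechst; synaptophysin puncta per neurite length quantified by high-content imaging, relative to DMSO.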

Experiment [9] in a line: CCTE_Mundy_HCI_Cortical_Synap_Neur_Matur_BPCount: CCTE's Synaptogenesis and Neurite Maturation Assay in rat cortical cells for Branch Point Count, Mundy Lab (AID 2284211). The essentials:
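Rat primary cortical cultures, AraC added DIV 5; chemicals dosed DIV 7 through DIV 12. Fixed cells stained for MAP2, synaptophysin and Hoechst; neurite branch points counted by automated high-content imaging, fitted relative to DMSO.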

A short description of experiment [10]: CCTE_Mundy_HCI_Cortical_NOG_NeuriteCount: CCTE's Neurite Outgrowth Assay in rat cortical cells for Neurite Count, Mundy Lab (AID 2284212).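 Further: cells fixed about two days after chemical exposure began.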 The essentials:
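Neurite number per cell from high-content imaging of betaIII-tubulin immunostaining, with Hoechst nuclear counterstain.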

Experiment [11] in a line: CCTE_Mundy_HCI_Cortical_NOG_NeuriteLength: CCTE's Neurite Outgrowth Assay in rat cortical cells for Neurite Length, Mundy Lab (AID 2284213). The method, boiled down: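 Neurite length was read by high-content imaging of βIII-tubulin-labelled neurites in rat primary cortical cultures. Activity was fitted relative to DMSO.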
Experiment [12] is described as follows: CCTE_Mundy_HCI_Cortical_Synap_Neur_Matur_NeuriteLength: CCTE's Synaptogenesis and Neurite Maturation Assay in rat cortical cells for Neurite Length, Mundy Lab (AID 2284214). The essentials: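 Rat primary cortical cultures, AraC added DIV 5, dosed DIV 7 through DIV 12 […]. Fixed, MAP2/synaptophysin immunostained with Hoechst; neurite length by high-content imaging, fitted in positive direction versus DMSO.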

Experiment [13] in a line: CCTE_Mundy_HCI_Cortical_Synap_Neur_Matur_NeuriteSpotCountPerNeuron: CCTE's Synaptogenesis and Neurite Maturation Assay in rat cortical cells for Neurite Spot Count per Neuron Count, Mundy Lab (AID 2284215). The essentials: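 Synapse density is scored as synaptophysin spots along neurites per neuron in fixed rat cortical neurons, measured at DIV 12 after chemical dosing at DIV 7. DMSO is the negative control and activity baseline.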

Experiment [14] can be described thus: CCTE_Mundy_HCI_Cortical_Synap_Neur_Matur_SynapseCount: CCTE's Synaptogenesis and Neurite Maturation Assay in rat cortical cells for Synapse Count, Mundy Lab (AID 2284218). The essentials: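 Rat primary cortical cultures, AraC at DIV 5, chemical dosing DIV 7 to DIV 12 (288.33 h). Fixed cells stained for MAP2, synaptophysin and Hoechst; synapses per neuron counted by high-content imaging, loss of signal versus DMSO.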

Experiment [15] can be described thus: CCTE_Mundy_HCI_Cortical_Synap_Neur_Matur_NeuriteCount: CCTE's Synaptogenesis and Neurite Maturation Assay in rat cortical cells for Neurite Count, Mundy Lab (AID 2284222).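 Further: exposure from day 7 to day 12 in vitro with readout at day 12.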 The method, boiled down:
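Chemical exposure runs DIV 7–12 in rat cortical cultures, glia suppressed by AraC at DIV 5; measurement is at DIV 12. Imaging-derived neurite counts are fitted against DMSO baseline.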

Experiment [16] in a line: CCTE_Mundy_HCI_Cortical_Synap_Neur_Matur_CellBodySpotCount: CCTE's Synaptogenesis and Neurite Maturation Assay in rat cortical cells for Cell Body Spot Count, Mundy Lab (AID 2284223). The essentials:
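Synapse number at neuronal cell bodies was quantified as synaptophysin puncta per neuron in rat cortical cultures exposed from DIV 7 to DIV 12. Values were normalised to DMSO.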

Experiment [17] in a line: CCTE_Mundy_HCI_hNP1_Pro_ResponderAvgInten: CCTE's Proliferation Assay in human neuroprogenitor cells, Mundy Lab (AID 2284224; active means hit-call score of the fitted dose curve at least 0.9, where 1 is the maximum;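 further: human neural progenitor cells hNP1 derived from WA09 embryonic stem cells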). The method, boiled down:
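Proliferation read as average intensity of BrdU-positive cells, imaged at 26.25 h post-dosing: chemical exposure started after 40–44 h culture, BrdU during final 4 h, paraformaldehyde fixation. Positive-direction fit relative to DMSO.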

Experiment [18] in a line: CCTE_Mundy_HCI_Cortical_NOG_BPCount: CCTE's Neurite Outgrowth Assay in rat cortical cells for Branch Point Count, Mundy Lab (AID 2284237). The method, boiled down: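 Measured 50.33 h after dosing, this morphology endpoint uses rat primary cortical cultures labelled for betaIII-tubulin. Branch points are quantified by high-content imaging, with DMSO as negative control and baseline.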

Chain of Tumor necrosis factor (Homo sapiens) (P01375 whole entry, looked up): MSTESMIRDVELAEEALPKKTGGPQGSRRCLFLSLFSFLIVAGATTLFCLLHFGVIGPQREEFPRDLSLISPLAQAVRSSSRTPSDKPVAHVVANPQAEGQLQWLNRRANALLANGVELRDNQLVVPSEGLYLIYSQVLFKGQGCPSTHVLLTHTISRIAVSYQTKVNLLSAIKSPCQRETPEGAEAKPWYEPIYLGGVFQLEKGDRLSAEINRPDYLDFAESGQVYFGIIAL

In the case of `C=C[Si](OCC)(OCC)OCC`, the result in experiment [1], in [2], in experiment [3], in experiment [4], in experiment [5] and in experiment [6] was inactive. The result in experiment [7] was inactive.

For orientation: AC50 means the concentration giving half of the maximal activity seen. In the case of `O=C1CCCCCCCCCCCCCCO1`, the AC50 in [1] is 36.8 µM (active); in experiment [2], 23.4 µM (active); in experiment [3] it was 34.9 µM (active); in experiment [4], 30.4 µM (active); in experiment [5] it was 35.8 µM (active); in experiment [6], 20 µM (active). Also, the AC50 in [7] was 8.87 µM (active).

`BrC1CCC(Br)C(Br)CCC(Br)C(Br)CCC1Br` (configuration not stated): the AC50 was 32.4 µM (active) in experiment [1], 9.16 µM (active) in [2], 28.4 µM (active) in experiment [3] and 28.2 µM (active) in experiment [5]. For the same molecule, the outcome in [4], in experiment [6] and in experiment [7] was inactive.

For the molecule `Cc1ccc(Nc2ccc(O)c3c2C(=O)c2ccccc2C3=O)cc1`, the outcome in experiment [1], in experiment [2], in experiment [3], in experiment [4], in experiment [5] and in experiment [6] was inactive. Further, the result in [7] was inactive.

For the molecule `C=C(C)C(=O)O[C@H]1C[C@@H]2CC[C@@]1(C)C2(C)C`, the outcome in experiment [1], in experiment [2], in experiment [3], in [4] and in experiment [5] was inactive. For the same molecule, the AC50 in experiment [6] was 33.6 µM (active); in experiment [7] it was 29.2 µM (active).

In the case of `CC(=O)Nc1ccccc1O`, the outcome in experiment [1], in [2], in experiment [3], in experiment [4], in experiment [5] and in experiment [6] was inactive. Moreover, the outcome in experiment [7] was inactive.

Consider `N#Cc1ccc(CC(=NNC(=O)Nc2ccc(OC(F)(F)F)cc2)c2cccc(C(F)(F)F)c2)cc1`, for which the call in experiment [8], in experiment [9], in experiment [10], in experiment [11], in experiment [12] and in experiment [13] was inactive. In addition, the molecule was classed as inactive in experiment [14], in experiment [15], in experiment [16], in experiment [17], in experiment [1] and in experiment [3]. The outcome in [4], in [5], in [6], in experiment [18] and in experiment [7] was inactive. The AC50 in [2] was 9.95 µM (active).

`CN(C)C(=N)N=C(N)N`: the molecule was classed as inactive in experiment [8], in experiment [10], in experiment [11], in [13], in experiment [14] and in experiment [15]. The molecule was called inactive in experiment [16] and in experiment [18]. Besides, the AC50 in [9] and in [12] was 18.1 µM (active) each time.

In the case of `CCCCC(CC)COCCC#N` (configuration not stated), the result in experiment [1], in experiment [2], in experiment [3], in experiment [4], in experiment [5] and in [6] was inactive. Also, the result in experiment [7] was inactive.

As for `CC(C)(COC(=O)c1ccccc1)COC(=O)c1ccccc1`, the outcome in experiment [1], in [3], in experiment [4], in experiment [5], in experiment [6] and in experiment [7] was inactive. In addition, in experiment [2], the AC50 is 29.9 µM (active).

With `CCc1c(C)cc(N)c(CC)c1N`, the outcome in experiment [1], in experiment [2], in experiment [3], in experiment [4], in [5] and in experiment [6] was inactive. The result in [7] was inactive.

As for `O=C1OC2(c3cc(Br)c(O)c(Br)c3Oc3c2cc(Br)c(O)c3Br)c2c(Cl)c(Cl)c(Cl)c(Cl)c21`, the result in experiment [1], in experiment [2] and in experiment [3] was inactive. In addition, the AC50 was 8.52 µM (active) in [4], 13.2 µM (active) in [5], 5.03 µM (active) in experiment [6] and 3.89 µM (active) in experiment [7].

Turning to `O=P(c1ccccc1)(c1ccccc1)c1ccccc1`, the result in experiment [1], in experiment [2], in [3], in experiment [4], in [5] and in experiment [6] was inactive. The outcome in experiment [7] was inactive.

Take `O=C(O)c1cn(-c2ccc(F)cc2)c2cc(N3CCNCC3)c(F)cc2c1=O`: the result in experiment [1], in experiment [2], in [3], in experiment [4], in experiment [5] and in experiment [6] was inactive. The outcome in experiment [7] was inactive.

In the case of `CC(=O)O[C@]1(C(C)=O)CC[C@H]2[C@@H]3C[C@H](C)C4=CC(=O)CC[C@]4(C)[C@H]3CC[C@@]21C`, the outcome in [1], in [3], in [4], in experiment [5], in experiment [6] and in experiment [7] was inactive. Further, in experiment [2], the AC50 is 14.4 µM (active).

For the molecule `CCn1c2ccccc2c2cc(N)ccc21`, the outcome in experiment [1], in experiment [5], in experiment [6] and in [7] was inactive. Moreover, the figures for the AC50 in experiment [2], in experiment [3] and in experiment [4] were 15.4 µM (active), 13.1 µM (active) and 11.6 µM (active), respectively.

With `O=C=NC1CCC(CC2CCC(N=C=O)CC2)CC1` (configuration not stated), the result in [1], in experiment [4], in [5], in [6] and in experiment [7] was inactive. Also, the AC50 in experiment [2] was 31 µM (active); in experiment [3] it was 31.2 µM (active).

As for `CC(C)c1ccc(C(C)C)cc1`, the outcome in experiment [1], in [2], in experiment [3], in experiment [4], in experiment [5] and in experiment [6] was inactive. The result in [7] was inactive.

As for `CC1COc2ccccc2N1C(=O)C(Cl)Cl` (configuration not stated), the AC50 in [1] was 12.4 µM (active); in experiment [2], 20 µM (active); in experiment [3], 14.1 µM (active); in experiment [6], 20 µM (active); in experiment [7], 14.4 µM (active). Further, the result in experiment [4] and in [5] was inactive.
